# The list is not random: actives were taken first. Their share in the collection is about 4.4%.
# SUMO Mot1 rescue = inhibitors of SUMOylation pathway: yeast Mot1-301 growth rescue | S. cerevisiae Mot1-301 growth rescue, ATP luminescence, 38.5C; percent above DMSO median, 100 means doubled | growth rescue, % at 18.8 µM | actives 1% (n = 320,000) | AID 2716;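 active means every valid replicate shows activation above 250% relative to neutral control wells; inactive means the rest, any valid replicate at or below 250%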;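 further: OY570 slx delta 5 strain wells were the positive control but not used for scaling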
# TIM10 inh = growth inhibitors of TIM10 yeast strain. inhibition, % at 10 µM. AID 463195. actives 1.4% (n = 330,000). S. cerevisiae TIM10 strain growth, BacTiter-Glo luminescence, 24 h;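 active means inhibition of 40% or more at the single tested concentration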;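 further: wild-type TIM10 isogenic control strain grown at permissive 25 °C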
# tim23-1 inh = growth inhibitors of tim23-1 mutant yeast; S. cerevisiae tim23-1 growth, BacTiter-Glo luminescence, 24 h; inhibition, % at 20 µM; actives 1.3% (n = 330,000); AID 463212;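 active means growth inhibition of the mutant yeast at or above 50%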;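 further: temperature-sensitive mutant grown at 25 °C; plate controls were DMSO-treated mutant yeast for no effect and medium wells lacking yeast for full effect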
# PfHsp90 set2 = inhibits growth of yeast expressing Plasmodium falciparum Hsp90 | S. cerevisiae expressing PfHsp90, BacTiter-Glo ATP, 48 h; yeast lacking PDR1 and PDR3 efflux regulators | AID 504621 | actives 0.32% (n = 310,000) | inhibition, % at 9.4 µM;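 active means every replicate shows inhibition above about 80%, whatever the replicate mean, limit read from the data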;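 further: 0% = DMSO neutral controls and 100% = 20 µM radicicol positive controls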
# tim10-1 inh = tim10-1 yeast growth inhibition; actives 2.2% (n = 330,000); inhibition, % at 20 µM; S. cerevisiae tim10-1 ts strain growth, BacTiter-Glo, 24 h;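 active means inhibition of at least 40%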;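 further: mutant grown at 25 °C; 0% = DMSO wells with yeast and 100% = wells holding no yeast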
# tim10-1 conf = confirmation of tim10-1 mutant yeast growth inhibitors. actives 56% (n = 7,400). inhibition, % at 20 µM. AID 463213. S. cerevisiae tim10-1 ts strain growth, BacTiter-Glo, 24 h. shares compounds with tim10-1 inh;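 active means inhibition of yeast growth at or above a set limit in either of two repeat tests at 20 µM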;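 further: tim10-1 mutant grown at permissive 25 °C to find synthetic lethal compounds; 0% = DMSO yeast wells and 100% = medium wells without yeast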
# TIM10 conf = confirmation of TIM10 yeast growth inhibitors | shares compounds with TIM10 inh | AID 463215 | S. cerevisiae tim10 strain growth, BacTiter-Glo luminescence, 24 h | inhibition, % at 10 µM | actives 63% (n = 4,600);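 active means inhibition of yeast growth at or above a set limit in either of two replicates at 10 µM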;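 further: this counterscreen used the strain with wild-type TIM10; 0% = yeast with DMSO and 100% = medium wells lacking yeast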
# tim23-1 conf = confirmation of tim23-1 mutant yeast growth inhibitors; shares compounds with tim23-1 inh; S. cerevisiae tim23-1 growth, BacTiter-Glo luminescence, 24 h; inhibition, % at 20 µM; actives 83% (n = 4,400); AID 463218;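 active means inhibition above about 39% in either of two replicate wells at 20 µM, limit read from the data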;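 further: temperature-sensitive tim23-1 mutant grown at 25 °C; 0% = DMSO wells with yeast and 100% = medium wells without yeast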
# * hit, by the source's call; . = no result given.
SMILES,SUMO Mot1 rescue,TIM10 inh,tim23-1 inh,PfHsp90 set2,tim10-1 inh,tim10-1 conf,TIM10 conf,tim23-1 conf
Cc1cccc(OCC(=O)N(Cc2ccc(C)o2)C2CCS(=O)(=O)C2)c1 (stereo unspecified),-5.9,-5.2,6.7,-6.9,4.6,.,.,.
COc1cc(/C=C/C(=O)OCC(=O)N2CCCc3ccccc32)ccc1OC(F)F,-10.7,4.0,24.7,0.3,17.8,.,.,.
Cc1ccc(C(=O)/C=C\C(=O)c2ccc(C)cc2)cc1,103.4,.,.,-12.0,.,.,.,.
Brc1ccc(-c2nc(N/N=C/c3cccnc3)c3ccccc3n2)cc1,-20.6,67.4*,80.5*,15.1,82.0*,6.3,55.5*,85.9*
O=[N+]([O-])c1ccc(O)c(CSc2nnnn2-c2ccccc2)c1,-11.1,-1.3,7.1,2.5,5.4,.,.,.
O=C(c1ccc([N+](=O)[O-])o1)N1CCc2ccccc21,-6.6,67.3*,77.3*,-13.4,65.5*,76.9*,79.1*,85.7*
Cc1cccc(N2CN=C3SCC(=O)N3C2)c1,8.5,12.2,5.7,7.7,9.6,.,.,.
COc1ccccc1NC(=O)CCc1nc2ccccc2s1,227.3,14.8,12.6,-11.1,13.2,.,.,.
O=C(Oc1ccccc1C(=O)Nc1ccccc1)c1ccc(Br)c([N+](=O)[O-])c1,39.7,52.5*,61.4*,-57.6,47.3*,51.0*,35.2*,74.2*
Oc1ccc2ccccc2c1N=Nc1ccccn1,-12.6,25.1,52.4*,124.7*,51.8*,45.9*,.,58.8*
O=C(CN1CCCC(O)C1)N1c2ccccc2Sc2ccc(C(F)(F)F)cc21 (stereo unspecified),-2.6,13.9,21.0,-2.7,13.5,.,.,.
O=C(Nc1ccc(Cl)cc1)N(Cc1nc2ccccc2c(=O)[nH]1)Cc1cccs1,-10.8,7.5,25.6,12.5,33.5,.,.,.
O=C(N/N=C/c1ccco1)c1ccccc1OCc1ccccc1Cl,-2.8,42.2*,50.6*,-2.7,43.9*,41.4*,37.6*,48.2*
CCCNC(=O)c1nnsc1S(=O)c1ccc(Cl)cc1 (stereo unspecified),.,82.7*,82.2*,105.0*,90.6*,87.4*,95.7*,91.2*
Cc1cccc(NCC(=O)N/N=C\c2c[nH]c3ccccc23)c1,-2.1,32.3,14.5,6.4,21.2,.,.,.
CCc1c(C)c(C#N)c2nc3ccccc3n2c1NCCN(C)C,-10.2,57.9*,58.7*,17.3,62.7*,56.1*,34.1*,64.8*
COC(=O)C1=C(C)NC(=S)NC1c1ccc(-c2cccc(Cl)c2)o1 (stereo unspecified),-6.5,53.2*,52.1*,17.0,50.3*,38.6*,1.4,48.6*
Cc1ccccc1OCc1nc2ccccc2c(=O)n1/N=C/c1cn[nH]c1-c1ccc(Br)cc1,14.6,11.4,14.0,-75.3,8.8,.,.,.
O=S(=O)(c1cccc(Br)c1)N1CCN(c2ccnc3cc(Cl)ccc23)CC1,-15.0,36.2,52.2*,-19.1,50.3*,30.1*,.,47.4*
COc1cccc(-c2sc3ccc(OC)cc3c2-c2ccc(OCCN3CCCC3)cc2)c1,.,12.0,70.0*,5.7,40.4*,37.8*,.,45.5*
Cc1cccc(C)c1NC(=O)CN1CCN(CC(=O)NCC2(N3CCCCC3)CCCCC2)CC1,-5.0,-3.1,-3.4,.,-8.2,.,.,.
O=C(/C=C\c1cccs1)c1c(O)ccc2ccc(=O)oc12,1.1,75.3*,78.0*,-25.0,75.3*,80.8*,74.7*,68.8*
CC1CCC2C(C1)c1sc(=O)[nH]c1SC2(C)C (stereo unspecified),13.2,41.2*,23.6,-187.4,51.2*,40.6*,41.0*,.
CC(=O)NCc1ccc(-c2csc(-c3cccs3)n2)cc1,8.3,1.4,25.7,15.3,17.7,.,.,.
N/C(=N\OC(=O)c1ccoc1)c1ccc(Br)cc1,-7.8,70.6*,80.7*,20.4,59.4*,53.6*,64.0*,84.2*
CCOc1ccc(N(CC(=O)NC2CCCCC2)C(=O)CCC(=O)Nc2nc(C)cs2)cc1,4.5,11.9,2.3,-32.2,2.7,.,.,.
Cc1cccc(NCCC(=O)c2ccc(Br)cc2)c1,-1.5,7.0,16.9,26.3,16.8,.,.,.
O=C(/C=C/c1ccc(Cl)cc1Cl)n1cccn1,-14.7,53.0*,66.2*,13.3,56.0*,57.8*,-26.1,84.1*
